Assay [1] deals with Thyrotropin receptor (Homo sapiens) (UniProt P16473). Description: qHTS assay to identify small molecule agonists of the thyroid stimulating hormone receptor (TSHR) signaling pathway (AID 1224843; calls by dose curve; further: nearly all actives have a fitted effect of over 45% in size). Put shortly: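 Steps: seed 800 TSHR-HEK293 cells per well; add test compound and hold 30 min at ambient temperature; dispense cAMP-d2 then anti-cAMP cryptate; incubate 1 h at ambient; measure fluorescence intensity.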
(Quantitative high-throughput screening tests each substance at several concentrations.)

A short description of assay [2]: qHTS assay to identify small molecule agonists of the hypoxia (HIF-1) signaling pathway - cell viability counter screen (AID 1224844; calls by dose curve; further: nearly all actives have a fitted effect of over 50% in size). The method, boiled down:
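Luminescent ATP content (CellTiter-Glo, 30 min, room temperature) served as the viability measure in HRE-bla ME-180 cells exposed to compounds for 17 hrs in low-serum medium (0.5% dialyzed FBS).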

The nature of assay [3]: qHTS assay to identify small molecule agonists of H2AX (AID 1224845; active means well fitted activation curve with a large enough effect in the signal ratio in the repeat runs, not every such curve was filed as active; the % refers to the signal ratio). Put shortly:
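Wild-type CHO-K1 cells, plated overnight, exposed 3hr at 37C to 15 concentrations (0.76% DMSO final). Lysed, then HTRF anti-pH2AX (S139) cryptate and anti-H2AX-d2 antibodies, 24 hr room temperature; 665/620 nm emission read.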

A short description of assay [4]: qHTS assay to identify small molecule agonists of the hypoxia (HIF-1) signaling pathway (AID 1224846; active means well fitted activation curve with a large enough effect in the signal ratio in the repeat runs, not every such curve was filed as active; the % refers to the signal ratio). The method, boiled down:
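Measured by blue/green FRET after loading CCF4-AM: beta-lactamase expressed from a hypoxia response element in ME-180 cells. Test agents were delivered in DMSO and left 17 hrs; cells had been plated 5 hrs earlier in low-serum (0.5% dialyzed FBS) medium.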

Assay [5] is described as follows: qHTS assay to identify small molecule agonists of H2AX - cell viability counter screen (AID 1224847; calls by dose curve; further: top concentration of the series differs between compounds; nearly all actives have a fitted effect of over 30% in size). The method, boiled down:
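For this counter screen, overnight-attached CHO-K1 cells received test compounds (15 concentrations, 0.76% DMSO final); 3 hr later at 37C, CellTiter-Glo reagent was added and luminescence recorded after 30 min at room temperature.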

Assay [6] in a line: qHTS assay to identify small molecule antagonists of the estrogen related receptor (ERR) signaling pathway from Tox21 library (AID 1224848). Further: nearly all actives have a fitted effect of over 50% in size. Further: potency means the concentration at half of the fitted maximal effect. Put shortly: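 Luminescent reporter read-out (ONE-Glo) from NTP's ERR cell line after 18 h treatment at 37 C with DMSO-dissolved Tox21 compounds; cells pre-plated 6 h beforehand at 2,000 per well.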
The nature of assay [7]: qHTS assay to identify small molecule agonists of the estrogen related receptor (ERR) signaling pathway from Tox21 library (AID 1224849; calls by dose curve; further: nearly all actives have a fitted effect of over 15% in size). The settings on record: ERR reporter cell line, ONE-Glo luciferase, 18 h; at 92.4 µM (top of the series) unless noted. Put shortly: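 We plated ERR reporter cells, waited 6 h, added compounds in DMSO by pin tool and incubated them 18 h at 37 C. ONE-Glo was then added and luminescence read after 30 min.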

Assay [8] can be described thus: qHTS RealTime-Glo MT Cell Viability Assay in HepG2 cells - 24 hour (AID 1224867). Further: nearly all actives have a fitted effect of over 50% in size. The method, boiled down: (§1)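 HepG2 suspension premixed with RealTime-Glo reagents is plated at 600 cells per well and left 5 h at 37 C/5% CO2. Compounds in DMSO then go in, and bioluminescence reflecting viable cell number is recorded over 40 h.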
The nature of assay [9]: qHTS RealTime-Glo MT Cell Viability Assay in HEK293 cells - 32 hour (AID 1224868). Further: top concentration of the series differs between compounds; nearly all actives have a fitted effect of over 50% in size. The method, boiled down: (§2)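 Reads taken at 0, 8, 16, 24, 32 and 40 h from the same wells. HEK293 cells (600/well) carried RealTime-Glo reagents from seeding, with compound added after a 5 h settle at 37 C.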
A short description of assay [10]: A CellTox Green Cytotoxicity Assay to monitor cytotoxicity in HEK293 cells - 0 hour (AID 1224869). Further: nearly all actives have a fitted effect of over 50% in size. The method, boiled down:
(§3)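 Each value comes from one timepoint of a single continuous run in which HEK293 cells with CellTox Green were exposed to compound for up to 40 h at 37 C, dye fluorescence rising with cell death.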

A short description of assay [11]: qHTS RealTime-Glo MT Cell Viability Assay in HepG2 cells - 40 hour (AID 1224870). Further: nearly all actives have a fitted effect of over 50% in size. The method, boiled down: (§4)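 HepG2 cells (600/well) mixed with RealTime-Glo MT reagent, settled 5 h at 37 C/5% CO2 before compound addition. Nonlytic NanoLuc luminescence from viable-cell prosubstrate reduction read repeatedly during 40 h treatment at 37 C.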
The nature of assay [12]: A CellTox Green Cytotoxicity Assay to monitor cytotoxicity in HEK293 cells - 40 hour (AID 1224871). Further: nearly all actives have a fitted effect of over 45% in size. The method, boiled down:
as §3

Assay [13] can be described thus: qHTS RealTime-Glo MT Cell Viability Assay in HEK293 cells - 16 hour (AID 1224872). Put shortly: as §2
The nature of assay [14]: qHTS RealTime-Glo MT Cell Viability Assay in HepG2 cells - 8 hour (AID 1224873). Further: nearly all actives have a fitted effect of over 55% in size. The method, boiled down:
as §4

Assay [15] is described as follows: qHTS RealTime-Glo MT Cell Viability Assay in HEK293 cells - 40 hour (AID 1224874). Further: nearly all actives have a fitted effect of over 50% in size. To be noted: RealTime-Glo luminescence; max response: hits give low values. Put shortly: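 qHTS format; HEK293 cells with NanoLuc/prosubstrate reagent, 37 C/5% CO2 for 5 h pre-dosing; compounds 23 nL in DMSO; luminescence at each time point reflects viable cells.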
Assay [16] in a line: A CellTox Green Cytotoxicity Assay to monitor cytotoxicity in HEK293 cells - 24 hour (AID 1224875). Further: nearly all actives have a fitted effect of over 45% in size. Put shortly: as §3
The nature of assay [17]: A CellTox Green Cytotoxicity Assay to monitor cytotoxicity in HepG2 cells - 16 hour (AID 1224876). Further: nearly all actives have a fitted effect of over 45% in size. Put shortly:
(§5)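 Continuous culture of HepG2 cells with a membrane-impermeant DNA dye; rising fluorescence marks dead cells. Compound exposure lasted up to 40 h at 37 C, with reads every 8 h from 0 h.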

The nature of assay [18]: qHTS RealTime-Glo MT Cell Viability Assay in HepG2 cells - 32 hour (AID 1224877). Further: nearly all actives have a fitted effect of over 55% in size. Put shortly:
as §1

Assay [19] can be described thus: A CellTox Green Cytotoxicity Assay to monitor cytotoxicity in HepG2 cells - 40 hour (AID 1224879). Further: nearly all actives have a fitted effect of over 40% in size. The method, boiled down:
as §5

A short description of assay [20]: A CellTox Green Cytotoxicity Assay to monitor cytotoxicity in HepG2 cells - 24 hour (AID 1224878). Further: nearly all actives have a fitted effect of over 45% in size. Put shortly:
as §5

Unmarked numbers belong to inactive results. Inconclusive results are not listed. The source made the active and inactive calls. Unless noted, the call rests on the fitted dose curve; in most records, active means well fitted curve in the direction sought with a large enough effect in the repeat runs; inconclusive means weak or mixed curves; inactive means no such curve, though single readings can be large; an effect the other way counts as inactive or inconclusive.
On the % scale 0 is the no-effect control and ±100 the full control effect.

Thyrotropin receptor (Homo sapiens), sequence (P16473 whole entry, looked up): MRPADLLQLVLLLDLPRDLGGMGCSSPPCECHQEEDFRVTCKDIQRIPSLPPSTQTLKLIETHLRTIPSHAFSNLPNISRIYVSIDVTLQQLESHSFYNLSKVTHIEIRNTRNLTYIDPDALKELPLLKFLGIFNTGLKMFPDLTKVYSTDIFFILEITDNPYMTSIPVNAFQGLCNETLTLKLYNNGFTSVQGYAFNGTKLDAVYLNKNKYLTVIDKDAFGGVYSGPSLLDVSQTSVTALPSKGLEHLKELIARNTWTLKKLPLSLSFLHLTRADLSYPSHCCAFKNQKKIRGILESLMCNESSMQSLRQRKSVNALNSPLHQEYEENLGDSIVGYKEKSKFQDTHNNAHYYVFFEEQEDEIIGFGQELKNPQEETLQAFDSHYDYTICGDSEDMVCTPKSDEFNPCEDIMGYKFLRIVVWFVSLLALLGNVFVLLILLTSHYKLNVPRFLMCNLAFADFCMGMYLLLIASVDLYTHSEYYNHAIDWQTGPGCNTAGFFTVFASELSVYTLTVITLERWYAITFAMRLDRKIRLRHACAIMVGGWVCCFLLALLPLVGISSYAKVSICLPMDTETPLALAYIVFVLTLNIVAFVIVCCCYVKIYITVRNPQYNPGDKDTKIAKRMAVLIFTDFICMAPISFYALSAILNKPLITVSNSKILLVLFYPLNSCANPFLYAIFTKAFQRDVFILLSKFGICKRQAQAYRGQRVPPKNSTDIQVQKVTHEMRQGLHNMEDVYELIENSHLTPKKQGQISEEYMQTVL

As to `Nc1ccc(C(=O)Oc2ccccc2)c(O)c1`, the Potency entry in assay [1], in assay [2], in assay [3], in assay [5], in assay [6] and in [9] was “inactive” each time. Besides, the Potency result in assay [10], in [11], in [12], in assay [13], in assay [16] and in [17] was “inactive” in each case. For the same compound, the Potency result in [18] and in assay [19] was “inactive” in each case. For the same compound, the compound was classed as inactive in assay [4], in assay [8] and in assay [14]. In [7], the activity change, positive = activation is 83.9% [at 42.5 µM] (active). Further, the max response in assay [15] is -15.9%.
On to `C=CC(=O)OCCCCCCCCCC`, for which the Potency entry in assay [1], in assay [2], in assay [3], in [5], in [6] and in assay [9] was “inactive” throughout. Moreover, the Potency result in assay [10], in assay [11], in assay [12], in [13], in assay [16] and in [17] was “inactive” throughout. For the same compound, the Potency entry in assay [18], in [20] and in [19] was “inactive” each time. Moreover, the outcome in [4], in [8] and in [14] was inactive. The activity change, positive = activation in assay [7] was 2.6%. Moreover, the max response in assay [15] is 12.1%.
For the compound `O=C(Nc1ccccc1)c1cc([N+](=O)[O-])ccc1Cl`, the Potency result in assay [1], in [2], in [3], in assay [5], in [9] and in [10] was “inactive” in each case. For the same compound, the Potency result in assay [11], in assay [12], in assay [13], in assay [16], in assay [17] and in assay [18] was “inactive” throughout. Besides, the Potency result in [20] is “inactive”. The call in assay [4], in assay [8] and in [14] was inactive. Besides, in assay [6], the Potency is 54.5 µM (active). Further, the activity change, positive = activation in assay [7] is -35.1%. Further, in [15], the max response was -23.2%.
As for `CC(=O)Nc1ccn(C2COC(COC(=O)c3ccccc3)O2)c(=O)n1` (centres undefined), the Potency entry in assay [1], in assay [2], in assay [3], in [5], in assay [6] and in assay [9] was “inactive” throughout. In addition, the Potency entry in [10], in assay [11], in assay [12], in assay [13], in assay [16] and in [17] was “inactive” each time. The Potency result in assay [18], in [20] and in assay [19] was “inactive” in each case. For the same compound, the compound was classed as inactive in assay [4], in [8] and in [14]. Moreover, the activity change, positive = activation in [7] is -13.3% [at 42.5 µM]. The max response in assay [15] is 3.96%.
Regarding `Cc1cc(N)n(-c2ccccc2)n1`, the Potency result in assay [1], in assay [2], in assay [3], in assay [5], in assay [6] and in [9] was “inactive” in each case. Also, the Potency entry in assay [10], in assay [11], in assay [12], in [13], in assay [16] and in assay [17] was “inactive” throughout. Also, the Potency result in assay [18], in assay [20] and in [19] was “inactive” each time. Besides, the result in assay [4], in [8] and in assay [14] was inactive. Further, in assay [15], the max response is -5.72%.
With `O=C(Cl)c1cc(Cl)cc(Cl)c1`, the Potency entry in assay [1], in assay [2], in assay [3], in assay [5], in [9] and in assay [10] was “inactive” throughout. Further, the Potency result in [11], in assay [12], in assay [13], in [16], in assay [17] and in [18] was “inactive” throughout. Besides, the Potency entry in assay [19] is “inactive”. The result in assay [4], in assay [8] and in assay [14] was inactive. In addition, the max response in assay [15] is -8.34%.

These data come from PubChem BioAssay (Tox21).
